Test systems include MOLT-4 leukemia; RPMI-8226 leukemia; OVCAR-8 ovarian; OVCAR-5 ovarian; OVCAR-4 ovarian; SK-OV-3 ovarian; IGROV1 ovarian; OVCAR-3 ovarian; HS 578T breast; NCI/ADR-RES ovarian; T-47D breast; BT-549 breast; MDA-MB-435 melanoma; SW-620 colon; MCF7 breast; HCT-116 colon; HCC-2998 colon; KM12 colon; SR leukemia.
What all share (experiment): NCI-60 one-dose screen, 48 h (100 = growth as untreated, 0 = no growth, -100 = all killed)
Details in all cases: 10 µM unless noted

About 83,000 compounds went through this panel and 20% of them were active in at least one assay; those are over-represented in the sample as a whole.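 For each line, cells grew in 96-well plates with the test compound present at a single concentration for 48 hours.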 Unmarked numbers belong to inactive results. The source made the active and inactive calls. The calls were made as follows: active = growth percent below 10; inactive = the rest.

Turning to `CCn1c2ccccc2c2cc(C(=O)c3cccc4c3CCCN4)ccc21`, the growth is 104% with MOLT-4 leukemia; 112% in the assay on RPMI-8226 leukemia; 113% with OVCAR-8 ovarian; 99% in the assay on OVCAR-5 ovarian; 101% in the assay with OVCAR-4 ovarian; 106% with SK-OV-3 ovarian. Further, the growth is 110% in the assay with IGROV1 ovarian; 103% in the assay with OVCAR-3 ovarian; 92.1% in the assay on HS 578T breast; 92.7% in the assay on NCI/ADR-RES ovarian; 104% in the assay with T-47D breast; 98.1% in the assay on BT-549 breast. The growth in the assay with MDA-MB-435 melanoma was 97.6%; with SW-620 colon, 96.1%; with MCF7 breast, 96.5%; in the assay with HCT-116 colon it was 105%; in the assay on HCC-2998 colon, 104%; in the assay on KM12 colon, 94.9%.

In the case of `CCN(CC)c1ccc2c(c1)OC(N)=C(C#N)C2c1cc(OC)c2c(c1)OCO2` (stereo unspecified), the growth is 23.7% with MOLT-4 leukemia; 26.6% in the assay with RPMI-8226 leukemia; 17.6% with OVCAR-8 ovarian; 51.6% in the assay with OVCAR-5 ovarian; 43.5% in the assay with OVCAR-4 ovarian; 9.72% (active) in the assay with SK-OV-3 ovarian. Moreover, the growth in the assay on IGROV1 ovarian is 24%; with OVCAR-3 ovarian it was -30.7% (active); in the assay with HS 578T breast, 9.12% (active); in the assay with NCI/ADR-RES ovarian, -5.05% (active); in the assay on T-47D breast, 57.1%; with BT-549 breast, 16.6%. Besides, the growth is -13% (active) with MDA-MB-435 melanoma; 20.6% in the assay with SW-620 colon; 14.4% in the assay with MCF7 breast; -8.55% (active) in the assay on HCT-116 colon; -3.32% (active) in the assay with HCC-2998 colon; 2.07% (active) in the assay with KM12 colon.

With `COC(=O)[C@]12CCC(C)(C)C[C@H]1[C@H]1C(=O)C[C@@H]3[C@@]4(C)C[C@@]5(CC(C)(C)[C@@H]4CC[C@@]3(C)[C@]1(C)CC2)OO[C@@](C)(C(F)(F)F)O5`, the growth was 93.6% in the assay on MOLT-4 leukemia; 90.3% in the assay on RPMI-8226 leukemia; 97.6% in the assay with OVCAR-8 ovarian; 94.1% with OVCAR-5 ovarian; 81.1% with OVCAR-4 ovarian; 103% in the assay on SK-OV-3 ovarian. Besides, the growth with IGROV1 ovarian was 97.8%; with OVCAR-3 ovarian, 106%; in the assay with HS 578T breast, 99.7%; with NCI/ADR-RES ovarian, 98.6%; with T-47D breast, 81.4%; with BT-549 breast it was 111%. Moreover, the growth with MDA-MB-435 melanoma is 98.7%; in the assay with SW-620 colon, 103%; with MCF7 breast it was 82.2%; in the assay on HCT-116 colon, 88.7%; in the assay with HCC-2998 colon, 106%; with KM12 colon, 99.9%.

`Clc1cccc(Cl)c1Cl`: the growth in the assay on MOLT-4 leukemia is 104%; with RPMI-8226 leukemia, 110%; in the assay with OVCAR-8 ovarian it was 112%; in the assay with OVCAR-5 ovarian it was 97.8%; in the assay on OVCAR-4 ovarian it was 106%; with SK-OV-3 ovarian it was 104%. In addition, the growth is 104% with IGROV1 ovarian; 94.2% with OVCAR-3 ovarian; 102% with HS 578T breast; 105% in the assay with NCI/ADR-RES ovarian; 85.8% in the assay on T-47D breast; 102% in the assay on BT-549 breast. The growth is 105% with MDA-MB-435 melanoma; 105% with SW-620 colon; 93.5% in the assay with MCF7 breast; 98.9% in the assay with HCT-116 colon; 99.8% in the assay on HCC-2998 colon; 100% in the assay with KM12 colon.

In the case of `O=C1C(=Cc2cn(Cc3ccccc3)c3ccccc23)C(=O)N(Cc2ccccc2)C(=O)N1Cc1ccccc1`, the growth in the assay with MOLT-4 leukemia was 95.2%; with RPMI-8226 leukemia, 93.2%; in the assay with OVCAR-8 ovarian, 83.5%; with OVCAR-5 ovarian, -7.28% (active); in the assay with OVCAR-4 ovarian, 57.3%; with SK-OV-3 ovarian, 47.7%. For the same molecule, the growth in the assay on IGROV1 ovarian is 75.8%; in the assay with OVCAR-3 ovarian, 97.7%; in the assay with HS 578T breast it was 90.7%; in the assay on NCI/ADR-RES ovarian, 106%; in the assay on T-47D breast, 51.7%; with BT-549 breast it was 118%. The growth in the assay on MDA-MB-435 melanoma was 108%; in the assay with SW-620 colon, 101%; in the assay with MCF7 breast it was 80.3%; in the assay with HCT-116 colon, 76.2%; with HCC-2998 colon it was 97.4%; in the assay with KM12 colon, 101%.

For the molecule `O=C(c1cccc(O)c1O)c1cn(Cc2ccc(F)cc2)c2cccc(O)c12`, the growth in the assay with MOLT-4 leukemia was 4.3% (active); in the assay on RPMI-8226 leukemia, 9.16% (active); with OVCAR-8 ovarian it was 30.5%; with OVCAR-5 ovarian, 33.8%; in the assay on OVCAR-4 ovarian, 39%; with SK-OV-3 ovarian it was 40.7%. Further, the growth was -42.8% (active) in the assay with IGROV1 ovarian; 22.3% with OVCAR-3 ovarian; 45.5% with HS 578T breast; 19.3% in the assay on NCI/ADR-RES ovarian; 34.5% with T-47D breast; 41.4% in the assay with BT-549 breast. Further, the growth was 14.2% in the assay on MDA-MB-435 melanoma; 37.1% with SW-620 colon; 26.9% in the assay with MCF7 breast; 30.7% in the assay on HCT-116 colon; 35.6% with HCC-2998 colon; 44.1% in the assay with KM12 colon.

Take `O=C(CCl)c1ccc([N+](=O)[O-])o1`: the growth in the assay on MOLT-4 leukemia was -52.8% (active); in the assay on RPMI-8226 leukemia it was -47.7% (active); in the assay with OVCAR-8 ovarian, 8.79% (active); in the assay with OVCAR-5 ovarian, -72.8% (active); with OVCAR-4 ovarian, 2.25% (active); with SK-OV-3 ovarian it was 102%. Further, the growth with IGROV1 ovarian is 1.46% (active); in the assay on OVCAR-3 ovarian, -100% (active); in the assay on HS 578T breast, 40.9%; in the assay with NCI/ADR-RES ovarian it was -49.5% (active); in the assay with T-47D breast, -53.5% (active); in the assay with BT-549 breast, 44.3%. Moreover, the growth was -4.26% (active) with MDA-MB-435 melanoma; -97% (active) with SW-620 colon; 18.6% in the assay on MCF7 breast; -100% (active) with HCT-116 colon; 31.1% in the assay with HCC-2998 colon; -21.2% (active) in the assay with KM12 colon.

Consider `COc1cc(C=C2c3ccccc3C(=O)c3ccccc32)ccc1OCCCCOc1cc2c(cc1OC)C(=O)N1CCCC1C=N2` (stereo unspecified), for which the growth in the assay with MOLT-4 leukemia is -53.2% (active); with RPMI-8226 leukemia, -10% (active); in the assay on OVCAR-8 ovarian it was -30.4% (active); in the assay on OVCAR-5 ovarian, -61.3% (active); in the assay on OVCAR-4 ovarian, -41.1% (active); in the assay on SK-OV-3 ovarian it was -52.4% (active). Besides, the growth with IGROV1 ovarian is -85% (active); in the assay on OVCAR-3 ovarian it was -75.2% (active); in the assay on HS 578T breast it was -25.9% (active); with NCI/ADR-RES ovarian, 6.1% (active); with T-47D breast it was -30% (active); in the assay with BT-549 breast, -40.2% (active). Also, the growth with MDA-MB-435 melanoma is -57.6% (active); in the assay with SW-620 colon, -84.4% (active); in the assay on MCF7 breast, -77.1% (active); in the assay with HCT-116 colon it was -85.3% (active); in the assay on HCC-2998 colon, -94.4% (active); in the assay with KM12 colon, -85.7% (active).

For the molecule `Cc1ccc(S(=O)(=O)C(Cl)(Cl)Cl)cc1`, the growth in the assay with MOLT-4 leukemia was 79.6%; in the assay on SR leukemia, 89.4%; with OVCAR-8 ovarian, 96.2%; in the assay on OVCAR-5 ovarian, 96.8%; in the assay with OVCAR-4 ovarian, 105%; with SK-OV-3 ovarian, 82.5%. For the same molecule, the growth in the assay on IGROV1 ovarian is 99%; in the assay on HS 578T breast, 96.1%; with NCI/ADR-RES ovarian, 89.1%; in the assay with T-47D breast, 78.4%; with BT-549 breast it was 92.1%; in the assay on MDA-MB-435 melanoma it was 97.1%. Also, the growth in the assay with SW-620 colon was 99.3%; with MCF7 breast, 98.6%; with HCT-116 colon it was 87.3%; with HCC-2998 colon, 107%; with KM12 colon, 101%.

The values above are taken from PubChem BioAssay (NCI).
